TRPM1 prom inh = inhibitors of MITF-driven TRPM1 promoter in melanoma cells; SK-MEL-5 TRPM1 promoter luciferase, 24 h; inhibition, % at 12.5 µM; 0.83% of 330,000 active; AID 488899;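 active = mean inhibition across replicates of 60% or more, whatever share of single replicates reaches that level; inconclusive = some that reach 60%, reason not given; inactive = mean inhibition across replicates below 60%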
TROY signal inh = blocks TROY-dependent signaling in reporter cells; Q293 LMP1-TROYcd NF-kB luciferase reporter, 4 h; inhibition, % at 10 µM; 0.98% of 360,000 active; AID 1347056;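 active = compounds whose plate-normalised and pattern-corrected inhibition of the luciferase reporter signal at the single screening dose is 50% or more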
Peg3 prom inh = reduces Peg3 promoter-driven luciferase expression in HeLa; inhibition, % at 20 µM; AID 588405; 1.7% of 360,000 active; HeLa PEG-Prom luciferase reporter, luminescence, overnight;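 active = inhibition of at least 50% at 20 µM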
TWEAK Fn14 block = inhibitors of TWEAK-Fn14 interaction signaling. 2% of 360,000 active. TWEAK-stimulated Fn14 reporter cells, luciferase luminescence, 8 h. inhibition, % at 10 µM. AID 1159606; in the data active = inhibition above about 50%
Shn3 3UTR inh = reduces Shn3 3'UTR luciferase signal in osteoblasts; inhibition, % at 12.5 µM; Clone20 osteoblast Shn3 3'UTR firefly luciferase, 24 h; 0.52% of 360,000 active;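 active = mean inhibition of at least 75% with every replicate also reaching 75%; inconclusive = mean inhibition at least 75% but some replicate below; inactive = mean inhibition below 75%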
EBV LMP1 NFkB = reduces LMP1-driven NF-kappaB luciferase signal; LMP1-induced NF-kappaB luciferase reporter cells, luminescence; inhibition, % at 12.5 µM; 0.69% of 350,000 active; AID 504558; in the data active = inhibition above about 41%; inconclusive = no clear call, values can overlap the other calls
A number is an active result; n = inactive; u = inconclusive; x = no result given; ! = not active in a repeat. An excerpt weighted towards active compounds, which were near 4.1% of everything screened.

SMILES | TRPM1 prom inh | TROY signal inh | Peg3 prom inh | TWEAK Fn14 block | Shn3 3UTR inh | EBV LMP1 NFkB
Cc1ccc(C)c(N2C(=O)CC(Cc3ccccc3)C2=O)c1 (stereo not drawn) | n | n | n | n | n | 74.6
Nc1nc(=S)c2[nH]cnc2[nH]1 | 78.2 | n | 62.9 | n | n | 84.9
Nc1ncnc2nc[nH]c12 | n | n | n | n | n | 59!
CC(C)Sc1nc(SCC(=O)O)c2c3c(sc2n1)COC(C)(C)C3 | n | n | n | n | n | n
CN(C)CCNC(=O)C1Cc2c(-c3ccccc3Oc3ccccc3)ccnc2O1 (stereo not drawn) | x | n | n | n | n | x
COc1cc(-c2cc(NC=O)c3ncc(-c4ccc(C(C)=O)cc4)n3c2)cc(OC)c1OC | x | n | 57 | n | n | x
CCN(CC)c1ccc(/C=C2\SC(=O)N(C(C)C)C2=O)o1 | x | n | 89 | n | 97 | x
CC[C@@H]1C/C=C\Cc2ccccc2[C@@H](C(=O)C[C@@H](O)CC(C)=O)OC1=O | n | n | n | n | n | n
COc1ccc(C(=O)CSc2ccccc2C(=O)O)cc1 | n | n | n | n | n | n
CCOC(=O)c1c(N2C(=O)C3C4C=CC(O4)C3C2=O)sc2c1CCCC2 (stereo not drawn) | n | n | 51 | n | n | n
COc1cc2c(cc1OC)C(c1ccc(-c3ccc(Cl)cc3Cl)o1)=NCC2 | n | n | n | 50 | n | n
COc1ccc(CNc2ccc3c(c2)CCC3)cc1Br | n | n | n | 56.9 | n | n
Fc1ccc2[nH]c3c(N4CCc5ccccc5C4)ncnc3c2c1 | x | n | n | 58.5 | 86.9 | x
C=CCOc1ccc(C(=O)/C=C2/C(=O)Nc3ccccc32)cc1 | n | n | n | n | n | n
O=C(O)c1cc(N2CCCCC2)ccn1 | n | n | n | n | n | n
Oc1c(C=Nc2ccccc2Cl)[nH]c2ccccc12 | n | 52 | n | n | n | n
Cc1ccccc1N=Nc1c(O)n(C)c2ccccc12 | n | n | n | n | n | n
COc1cccc(C(C(=O)NC2CCCC2)N(C(=O)c2ccco2)c2ccc(NC(C)=O)cc2)c1OC (stereo not drawn) | n | n | n | n | n | n
Cc1cc(NC(=O)c2cccc(S(=O)(=O)N3CCCCCC3)c2)n(-c2ccccn2)n1 | n | n | n | 52 | n | n
COc1cccc(C(=O)Nc2cc(NC(=O)c3cccs3)ccc2C)c1OC | n | n | n | n | n | n
CCC(CO)Nc1ncnc2c1cnn2-c1ccc(Cl)cc1 (stereo not drawn) | n | 73 | n | 68 | n | n
O=C(OCC#CCSc1nnc(-c2cccc3ccccc23)o1)c1cnc[nH]1 | n | n | n | n | n | n
COc1ccc2cc3cc(C(=O)N4CCN(Cc5ccc6c(c5)OCO6)CC4)oc3nc2c1 | n | 54 | n | n | n | n
O=c1c2ccccc2nc(/C=C/c2cc(Br)ccc2O)n1CCCO | n | n | n | 69 | n | n
Cc1nn(CC(=O)N2CCN(S(=O)(=O)c3ccccc3)CC2)c(C)c1[N+](=O)[O-] | n | n | n | n | n | n
SMILES | TRPM1 prom inh | TROY signal inh | Peg3 prom inh | TWEAK Fn14 block | Shn3 3UTR inh | EBV LMP1 NFkB
Cc1ccc(S(=O)(=O)Nc2cccc(C(=O)NCCCn3ccnc3)c2)cc1F | n | n | n | n | n | n
CCCN(CC(=O)Nc1ccccc1C)C(=O)c1cc2ccccc2oc1=O | x | n | n | n | n | n
O=C(Nc1ccc(NC(=O)c2cc3ccccc3o2)cc1)c1ccco1 | n | n | 62.7 | n | n | n
COc1ccc(-c2nn(-c3ccccc3)cc2/C=C/C(=O)N2CCN(c3ccccn3)CC2)cc1 | n | n | 52.0 | n | n | n
Cc1ccc(C(c2c(NC(=O)c3ccco3)sc(C)c2C)N2CCOCC2)cc1 (stereo not drawn) | x | n | n | 70 | n | n
COC(=O)C1=C(C)N(Cc2ccccc2)C(=NCc2ccco2)N[C@H]1c1cccc(F)c1 | n | n | n | n | n | n
Cc1ccc(/C=N/NC(=O)c2ccc(-n3cnnn3)cc2)cc1 | n | n | n | n | n | n
CC(C)c1ccc(-c2csc3ncnc(N4CCN(C)CC4)c23)cc1 | n | n | n | 51 | n | 49
CC1(C)Cc2c(cnn2-c2cccc(F)c2)C(NC(=O)Cn2cccn2)C1 (stereo not drawn) | n | n | n | n | n | n
Cc1cccc(N2CCN(C(=O)c3cccc(N4CCCC4=O)c3)CC2)c1C | n | n | n | n | n | n
CCn1c(/C=N/Nc2ccc(C(=O)O)cc2)nc2ccccc21 | n | n | n | n | n | n
CC(C)Oc1ccc(S(=O)(=O)N2CCOCC2)cc1NC(=O)C(C)Oc1ccc(F)cc1 (stereo not drawn) | n | n | n | n | n | n
Cc1ccc2oc(-c3ccc(NC(=O)c4cccnc4)cc3)nc2c1 | n | n | n | 56 | n | n
Cc1nc2nc(SCc3ccccc3)[nH]n2c(=O)c1CCC(C)C | n | n | n | n | n | n
CC1CCCN(CCCNC(=O)c2ccc(N3CCCC3=O)cc2)C1 (stereo not drawn) | n | n | n | n | n | n
Cc1nn(CCc2nn[nH]n2)c2nc(-c3ccccc3)cc(C(F)(F)F)c12 | n | n | n | n | n | n
NC(=S)n1[nH]c(-c2ccc([N+](=O)[O-])cc2)c(N=Nc2ccccc2[N+](=O)[O-])c1=O | n | n | n | n | n | n
CN1CCN(c2ccc(-c3ccnn3C(=O)Nc3cccc(C(F)(F)F)c3)cc2)CC1 | n | n | n | n | n | n
CS(=O)(=O)N(CCc1ccccc1)CC(=O)N1CCN(c2ccccc2F)CC1 | n | n | n | 84 | n | n
Cc1cc(-c2csc(NC(=O)c3ccc(=O)[nH]c3)n2)c(C)n1Cc1ccco1 | n | n | n | 58 | n | n
Cc1ccc(S(=O)(=O)N2CCN(CCc3ccccc3)CC2)c(C)c1 | n | n | n | n | n | n
O=C1NC(=S)N/C1=C/c1cccnc1 | n | n | n | 53 | n | n
Cc1ccc2nc(SCC(=O)N3CCOCC3)[nH]c2c1 | n | n | n | n | n | n
